High-throughput results: PubChem BioAssay, National Center for Advancing Translational Sciences (NCATS)
In the library only some 12% were active in any assay of this set; here they are far more common.
BAZ2B block – BAZ2B (human) inhibition | hit rate 4.4% among 360,000 | AID 504333 | Potency, µM (series often up to 114 µM), for inactives: at the top dose activity change, negative = inhibition, usual class: inhibitors | Q9UIF8 | AlphaScreen BAZ2B-H3K14Ac peptide displacement; also: potency is read from the fitted curve at half-maximal effect; % is scaled to controls: 0 for no effect and ±100 for the full control effect; nearly all actives have a fitted effect of over 60% in size
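BAZ2B (50 nM) with biotin-H3(5-23)K14Ac peptide (50 nM) in PBS pH 7.4, 0.01% Tween-20, preformed 30 min, then compound 30 min at room temperature; top concentration 110uM. AlphaScreen streptavidin donor/nickel chelate acceptor beads (10 ug/mL final), 20 min dark, signal read.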
PI5P4Ka inh – PI5P4K alpha (human) kinase inhibition; max response, %; P48426; AID 652105; hit rate 1.2% among 330,000; PI5P4Kalpha enzyme, ADP-Glo luminescence, 60 min; stronger effect = lower value; active = max response of -50% or lower; inconclusive = between -30% and -50%; inactive = -30% or higher; also: value at the top dose of about 77 µM; % is scaled to controls: 0 for no effect and ±100 for the full control effect
Target sequence (P48426 whole entry, looked up): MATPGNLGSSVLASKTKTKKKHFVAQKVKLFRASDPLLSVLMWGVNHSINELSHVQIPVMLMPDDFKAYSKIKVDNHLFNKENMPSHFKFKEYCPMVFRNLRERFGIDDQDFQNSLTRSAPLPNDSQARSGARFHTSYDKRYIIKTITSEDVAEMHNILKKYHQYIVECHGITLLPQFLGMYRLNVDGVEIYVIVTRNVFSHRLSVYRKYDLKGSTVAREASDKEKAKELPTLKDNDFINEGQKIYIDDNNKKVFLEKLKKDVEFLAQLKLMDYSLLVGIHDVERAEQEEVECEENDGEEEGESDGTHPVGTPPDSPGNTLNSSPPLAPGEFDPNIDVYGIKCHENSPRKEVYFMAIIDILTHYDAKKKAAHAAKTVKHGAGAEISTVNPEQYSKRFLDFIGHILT
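ADP-Glo luminescence end-point after a 60 min room-temperature kinase reaction. PI5P4Kalpha and substrate in HEPES pH 7.4 buffer with EGTA, 0.1% CHAPS and 5% DMSO; ATP at 5 microM final.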
PLK1 PBD inh – PLK1 (human) polo-box domain binding inhibition; P53350; Plk1 PBD binding of FITC phosphopeptide, fluorescence polarization; Potency, µM, without a hit: max response, negative = inhibition, most hits filed as inhibitors; hit rate 2.8% among 360,000; AID 720504; also: potency is read from the fitted curve at half-maximal effect; series mostly up to about 57 µM; % is scaled to controls: 0 for no effect and ±100 for the full control effect; nearly all actives have a fitted effect of over 65% in size
JMJD2A Tudor inh – JMJD2A Tudor domain (human) inhibition; O75164; AlphaScreen JMJD2A-Tudor / H3K4me3 peptide binding; Potency, µM (doses to about 114 µM), without a hit: at the highest dose activity change, negative = inhibition, hits mostly inhibitors; hit rate 4.4% among 390,000; AID 504339; also: potency is read from the fitted curve at half-maximal effect; % is scaled to controls: 0 for no effect and ±100 for the full control effect; nearly all actives have a fitted effect of over 50% in size
HP1b binding inh – HP1-beta chromodomain-methylated histone interaction inhibition; P83916; AlphaScreen HP1-beta / biotin-H3K9me3 peptide binding; Potency, µM (highest dose often 114 µM), for the others: at the highest dose activity change, negative = inhibition, actives largely listed as inhibitors; hit rate 0.56% among 390,000; AID 540317; also: potency is read from the fitted curve at half-maximal effect; nearly all actives have a fitted effect of over 70% in size
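Compound inhibition of the preformed complex between 50 nM HP1-beta and 50 nM biotinylated H3K9me3 peptide was read by AlphaScreen. Buffer was PBS pH 7.4 with 0.01% Tween-20. Incubations ran 30 min at room temperature, with 10 ug/mL donor/acceptor beads.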
G9a inh – G9a (human) methyltransferase inhibition; hit rate 8.8% among 350,000; Q96KQ7; AID 504332; G9a H3K9 monomethylation, AlphaScreen, 2 h; Potency, µM (titrated, usually from 102 µM), for inactives: at the highest dose activity, negative = inhibition, most hits filed as inhibitors; also: potency is read from the fitted curve at half-maximal effect; % is scaled to controls: 0 for no effect and ±100 for the full control effect; nearly all actives have a fitted effect of over 75% in size
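Using a bead-based AlphaScreen, monomethylated H3K9 product from 2 h room-temperature reactions (G9a 20 nM, peptide 500 nM, SAM 20 uM) was detected with 0.5 ug/mL rabbit anti-H3K9me1 antibody.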
* = called active by the depositor; ? = inconclusive; nt = no result shown; [ ] = dose if it differs, or a comment. Unless noted, calls follow the shape of the dose curve; as a rule, active = well fitted curve in the direction sought with a large enough effect; inconclusive = small, poorly fitted or top-dose-only effect, or another doubt; inactive = no such curve, though single readings can be large; an effect the other way counts as inactive or inconclusive.

SMILES | BAZ2B block | PI5P4Ka inh | PLK1 PBD inh | JMJD2A Tudor inh | HP1b binding inh | G9a inh
Cc1cc[n+](-c2[nH]c(=O)sc2/C=N/NC([S-])=Nc2ccccc2)cc1 | ? | -77* | ? | ? | ? | 28µM*
CCOc1ccc(Br)cc1C(=S)N1CCCC1 | 9% | 0 | 7% | 12% | 21% | 17%[0.501 µM]
O=C(CN1c2ccccc2S(=O)(=O)c2ccccc21)NCc1ccc(F)cc1 | -10% | -1 | -6% | -11% | 24% | nt
COc1ccc(NC(=O)CSc2ccc(-c3cccs3)nn2)cc1 | -17% | nt | nt | -20% | 5% | 10µM*
CCc1ccc(S(=O)(=O)c2nnn3c2nc(Nc2cc(OC)cc(OC)c2)c2cc(Cl)ccc23)cc1 | 3% | nt | nt | -10% | 15% | -4%[59 µM]
COc1cc2c(ccc3cc(OC)c(OC)c(O)c32)cc1O | 7.1µM* | -106* | ? | 10µM* | ? | ?
CC(C)C/C=C1\CCc2c([nH]c3ccccc23)C1=O | 3% | 6 | -9% | 0% | 25% | -3%
N#Cc1ccccc1S(=O)(=O)N1CCN(S(=O)(=O)c2ccc3c(c2)OCCO3)CC1 | nt | nt | nt | -12% | nt | nt
CCCN1CCN(CCCNC(=S)Nc2ccc3nc(N4CCN(CC)CC4)cc(C)c3c2)CC1 | -8% | 4 | 8% | -1% | 4% | 35µM*
CCN(C(=O)COC(=O)c1ccc(Cl)c(S(=O)(=O)N2CCCCC2)c1)C1CCS(=O)(=O)C1 (stereo not drawn) | nt | 3 | -4% | -3% | 10% | nt
CCc1ccc(NC(=O)c2sc3nc(C)c(Cl)c(C)c3c2N)cc1 | -28% | nt | nt | -1% | 68% | -30%[59 µM]
C[C@@H]1CN([C@@H](C)CO)C(=O)CCCn2cc(nn2)CO[C@H]1CN(C)C(=O)Oc1ccccc1 | nt | 1 | -4% | nt | nt | nt
O=C1/C(=C/c2ccco2)Oc2c1ccc(O)c2CN1CCCCC1 | ? | -26 | ? | -30% | 7% | ?
COc1ccc(C(=O)CSc2ncnc3nc[nH]c23)cc1 | -16% | 6 | -5% | -11% | 30% | -41%
Cn1c(SCC(=O)N/N=C/C=C\c2ccco2)nc2ccccc21 | ? | ? | ? | 56µM* | ? | nt
COc1cc(NC2c3ccccc3C(=O)N2Cc2ccc3c(c2)OCO3)cc(OC)c1OC (stereo not drawn) | -28% | -5 | -8% | -32% | 7% | ?
O=C(O)c1nccnc1C(=O)N1CCN(c2ccccc2)CC1 | 56µM* | -8 | -24% | ? | 24% | ?
CCOC(=O)c1sc2nc(CSc3ccccc3)nc(N3CCCN(C)CC3)c2c1C | 50µM* | 2 | -10% | 14µM* | ? | 45µM*
Cc1ccc(C#CC[N+]2(CC#Cc3ccc(C)cc3)CCCCC2)cc1 | 4% | 0 | -8% | -23% | 22% | 89µM*
Cc1cc(=O)n(Cc2ccc(F)cc2Cl)c2c1c(C)nn2-c1ccccc1 | -3% | nt | nt | -3% | 24% | 14%[59 µM]
CCOc1ccc2nc(NC(=O)C(CCSC)NS(=O)(=O)c3cccs3)sc2c1 (stereo not drawn) | ? | 3 | -14% | 56µM* | 45% | ?
O=C(Nc1ccc(N2CCOCC2)cc1)C1CCN(C(=O)OCc2ccccc2)CC1 | -2% | -8 | -6% | -16% | 5% | 40µM*
CCOc1ccc(NC(=O)CN(Cc2ccccc2)S(=O)(=O)c2ccc3nc(C)sc3c2)cc1 | 7% | nt | nt | -18% | 11% | 49%[59 µM]
CCN1/C(=C2\C(=O)N(c3ccccc3)N=C2C)C=Cc2cc(C)ccc21 | 56µM* | -4 | -8% | -8% | 21% | ?
COc1ccc(C(=O)NCC(c2ccc3c(c2)OCO3)N2CCN(c3ccc(OC)cc3)CC2)cc1 (stereo not drawn) | ? | 7 | 3% | ? | 2% | 6.3µM*
